Test results as given in ChEMBL document CHEMBL1157539, “Thousands of chemical starting points for antimalarial lead identification” (Nature, 2010).

Test system: HepG2
Test: GSK_TCMDC: Percent inhibition of human HepG2 cell line. Test compounds present at 10uM.
Assay type: functional

| SMILES | Inhibition [%] |
| --- | --- |
| O=C(Nc1cccc(CN2CCCN(Cc3ccccc3)CC2)c1)c1ccc(Cl)c(Cl)c1.O=C(O)C(F)(F)F | 23 |
| CC1CCN(C(=O)C(Cc2c[nH]c3ccccc23)NS(=O)(=O)c2ccc(Cl)cc2)CC1 (stereo not given) | 0 |
| CCCCCCCN1CCC(CCNc2ccnc3ccc(OC)cc23)CC1 | 5 |
| O=C(O)C(F)(F)F.O=c1[nH]ccc2nc(N[C@@H]3CCCNC3)nc(Nc3ccc(S(=O)(=O)N4CCOCC4)cc3)c12 | 13 |
| O=C(CSc1nc2ccc([N+](=O)[O-])cc2s1)Nc1ccccc1-c1ccccc1 | 0 |
| Nc1c(Cl)cc(C(O)CNCCCCCCOCCc2ccc(O)cc2)cc1Cl.O=C(O)/C=C/C(=O)O (stereo not given) | 13 |
| CC1(CCCCN2CCC(c3c[nH]c4cnccc34)CC2)C(=O)Nc2cccc(Cl)c21 (stereo not given) | 26 |
| Cc1cccc(C)c1CNc1cccc(-c2nc(C)c(C)[nH]2)c1.Cl | 58 |
| CCCCOC(=O)[C@H](CCC)NC(=O)c1ccc(NS(=O)(=O)c2ccc3nc(N)[nH]c(=O)c3c2)cc1 | 66 |
| COc1ccc(CCn2c(=N)c(C(=O)NCc3cccnc3)cc3c(=O)n4ccccc4nc32)cc1 | 16 |
| CCOC(=O)N(C)/N=C/[C@H](CCc1ccccc1)NC(=O)[C@H](CC(C)C)NC(=O)c1cc2cccc(OC)c2o1 | 2 |
| COc1ccc(N(C)Cc2cnc3nc(N)nc(N)c3n2)cc1 | 15 |
| CNCCNCc1cccc(-c2ccc(-c3nc4ccccc4[nH]3)cc2)c1.O=C(O)C(F)(F)F | 13 |
| COc1cc(COc2c(C)nc(N)nc2N)cc(OC)c1OC.Cl | 7 |
| Cc1ccc(C)c2sc(N(CCCn3ccnc3)C(=O)C=Cc3cccs3)nc12.Cl | 20 |
| COc1c(C2CCN(CCN3CCC(NC(=O)c4ccc(-c5ccc(C(F)(F)F)cc5)cc4)CC3)CC2)ccc2c1CCCC2 | 42 |
| CCOC(=O)C(C)(C)Oc1ccc(CN(Cc2ccc(CC(C)C)cc2)C(=O)Nc2ccc(F)cc2F)c(OC)c1 | 5 |
| CCc1cc2c(Sc3nnc(N)s3)ncnc2s1 | 0 |
| O=C(/C=C/c1ccc(Cl)c(Cl)c1)NCCCCCN1CCC(CCNC(=O)c2snnc2-c2ccccc2)CC1 | 54 |
| CN1CCC(C(=O)Nc2ccc(-c3cccc(-c4nc5cc(C(F)(F)F)ccc5[nH]4)c3)cc2)CC1 | 28 |

| SMILES | Inhibition [%] |
| --- | --- |
| Cc1ccc2c(c1)C1(CC(=O)N(CCc3scnc3C)C1=O)C(=O)N2Cc1ccccc1 (stereo not given) | 0 |
| O=C(O)C(F)(F)F.O=[N+]([O-])c1cccc(CNCC2CCN(Cc3ccc(C(F)(F)F)cc3)CC2)c1 | 7 |
| CN1CCC[C@H]1COc1ccc(CN2CC[C@H](NC(=O)c3ccc(Cl)c(Cl)c3)C2)cc1Br.O=C(O)C(F)(F)F | 81 |
| Cc1ccc(C(=O)Nc2ccc(C)c(OC3CCN(CCC(C)C)C3)c2)cc1.O=C(O)C(F)(F)F (stereo not given) | 6 |
| COc1ccc2[nH]ccc(=NN=Cc3ccncc3)c2c1 | 4 |
| CC(C)Cn1cc(C2CCN(CCN3CCC(CNC(=O)c4ccc(-c5ccc(C#N)cc5)cc4)CC3)CC2)c2ccccc21 | 28 |
| O=C(/C=C/c1ccc(C(F)(F)F)cc1)NCCCCCN1CCN(C(=O)Nc2ccc(Cl)c(Cl)c2)CC1 | 37 |
| CS(=O)(=O)c1ccc(CCNCc2ccc(-c3ccc(CN(C(=O)C4CCCC4)C4CCN(Cc5ccccc5)CC4)cc3)nc2)cc1.O=C(O)C(F)(F)F | 24 |
| COc1ccc(Cc2c(C)nc3nc(N)nc(N)c3c2C)cc1OC.Cl | 66 |
| COc1cc(-c2nc(-c3ccccc3)c(-c3ccccc3)[nH]2)cc(OC)c1O | 5 |
| Cc1cc(Nc2ccc(C)c(Cl)c2)n2nc(C(F)(F)F)nc2n1 | 2 |
| CCCCCn1c(Sc2ccc(C#N)c([N+](=O)[O-])c2)nnc1-c1ccc(OC)cc1 | 8 |
| C(=Cc1ccccc1)C=NN=c1cc[nH]c2ccccc12 | 24 |
| O=C(Nc1ccc(-c2nc3ccc(NC(=O)c4ccc(Br)cc4)cc3[nH]2)cc1)c1ccc(Br)cc1 | 40 |
| O=C(Nc1ccc(Cl)cc1)N(CC1CC2CCC(C1)N2Cc1ccc(C(F)(F)F)cc1)c1ccc(N2CCOCC2)c(F)c1 (stereo not given) | 31 |
| Br.CCOc1ccc(CCCON2C(=N)N=C(N)NC2(C)C)cc1 | 65 |
| O=C(NC1CCCC1)c1cc2c(=O)n3ccccc3nc2[nH]/c1=N/CCc1ccccc1 | 19 |
| O=C(/C=C/c1ccc(Cl)c(Cl)c1)N1CCC(CN2CCC(Cc3nc4ccccc4[nH]3)CC2)CC1 | 34 |
| CCN(CC)CCn1c(=N)n(CC(O)c2ccc(Cl)c(Cl)c2)c2ccccc21.Cl (stereo not given) | 35 |
| FC(F)(F)c1ccc(-c2cncc(-c3ccc(C(F)(F)F)cc3)n2)cc1 | 9 |
